Laboratory results published in PubChem BioAssay (NCI).
Several values for one entry are separate records, joined by “and”; a condition that tells them apart may be missing. Identical values can stand only once. Compounds without any hit were thinned out: in the full panel of roughly 79,000, 15% have a hit. No stated cut-off is given here; in the data, active means growth inhibition above about 70%; inactive means the rest.

How the values were obtained:
[1] = NCI Yeast Anticancer Drug Screen. Data for the rad50 strain (AID 155);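 further: 0% = growth of vehicle-only cultures of the same strain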; conditions: S. cerevisiae rad50 strain growth inhibition; at 50.0 µM; stronger effect = higher value
How it was run: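 Compounds were tested on a yeast strain with an engineered DNA damage repair alteration; the reported value is growth inhibition normalised to vehicle treatment.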

[2] = NCI Yeast Anticancer Drug Screen. Data for the mec2-1 strain (AID 157); conditions: S. cerevisiae mec2-1 strain, at 50.0 µM, stronger effect = higher value
How it was run: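 Test agents were screened against the mec2-1 yeast strain, with defined DNA repair or cell cycle alteration. Growth was scored as inhibition against vehicle-only controls.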

[3] = NCI Yeast Anticancer Drug Screen. Data for the sgs1 mgt1 strain (AID 161);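 further: 0% = growth of cultures given vehicle only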; conditions: S. cerevisiae sgs1 mgt1 strain, at 50.0 µM, stronger effect = higher value
How it was run: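 Test agents were incubated with a DNA-repair-mutant yeast strain. Growth was then read and compared against vehicle-treated controls.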

[4] = NCI Yeast Anticancer Drug Screen. Data for the cln2 rad14 strain (AID 165);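 further: 0% = growth equal to vehicle treated cultures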; conditions: S. cerevisiae cln2 rad14 strain, at 50.0 µM, stronger effect = higher value
How it was run: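 Growth of compound-exposed yeast (cln2 rad14 genotype) measured and expressed as inhibition relative to vehicle.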

[5] = NCI Yeast Anticancer Drug Screen. Data for the bub3 strain (AID 167); conditions: S. cerevisiae bub3 mutant strain, at 50.0 µM, stronger effect = higher value
How it was run: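 Growth of a checkpoint-deficient yeast mutant is measured after compound exposure. Values represent inhibition relative to vehicle.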

[6] = NCI Yeast Anticancer Drug Screen. Data for the mlh1 rad18 strain (AID 175); conditions: S. cerevisiae mlh1 rad18 strain growth inhibition; at 50.0 µM; stronger effect = higher value
How it was run: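 In this whole-cell yeast screen, a strain with altered DNA damage repair is challenged with compound, and its growth is measured against matched vehicle-treated controls.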

Measured: growth inhibition

O=C(/C(=N/N(C(=O)c1ccccc1)c1ccccc1)c1ccccc1)c1ccccc1
inactive: [1] 29.4% and 22.2% | [2] 5.2% and -1.9% | [3] 19% and 16.8% | [4] -12.4% and 16.6% | [5] -3.85% and -6.05% | [6] 8.65% and 26.4%

Cc1ccc(N=Nc2c(O)ccc3cc(S(=O)(=O)O)ccc23)cc1
inactive: [1] 50.9% and 4.8% | [2] -15.5% and -2.8% | [3] 9.8% and 5.85% | [4] -6.85% and -6.7% | [5] -32.6% and 8.05% | [6] 22.8% and 9.35%

C[N+](C)(C)c1ncnc2c1ncn2C1CC(O)C(CO)O1 (stereo not drawn)
inactive: [1] 21.2% and -23.1% | [2] 8.45% and 7% | [3] 15.7% and -2.85% | [4] 3.1% and -6.45% | [5] -33% and 10.6% | [6] 7.55% and 8.6%

COC1OC2COC(C)(C)OC2C1NS(=O)(=O)Cc1ccccc1 (stereo not drawn)
inactive: [1] 2.8% and 0.75% | [2] -6.85% and -9.65% | [3] -2.1% and -4.05% | [4] -32.6% and -34.1% | [5] -3.45% and -11.8% | [6] -14.1% and -6.35%

O=C(NC(=O)c1ccccc1)NC(=O)c1ccccc1
inactive: [1] -2.6% and -1.25% | [2] -10% and -14.1% | [3] -3.35% and 1.1% | [4] 7.8% and -17.6% | [5] 8.35% and -6.25% | [6] -3.65% and -45.1%

COC1C(O)C(O)C(O)C(O)C1O (stereo not drawn)
inactive: [1] 0.95% and -11.2% | [2] -4.8% and -13.4% | [3] -0.35% and -18.1% | [4] 21.2% and 9.9% | [5] -3.1% and -31.4% | [6] -0.45% and -15.6%

O=C(OCC(OC(=O)c1ccccc1)C(OC(=O)c1ccccc1)c1cnn(-c2ccccc2)n1)c1ccccc1 (stereo not drawn)
inactive: [1] -24.1% and 4.05% | [2] 4.1% and 15.4% | [3] -34.4% and -11.9% | [4] -35% and -15.7% | [5] -10.8% and -1.55% | [6] -4.25% and 17.6%

Cn1c(=O)c(Br)cn(C2OC(CO)C3OC32)c1=O (stereo not drawn)
inactive: [1] -6.35% and -9.05% | [2] -0.8% and -4.2% | [3] 18.1% and 4.9% | [4] -19.4% and -15.4% | [5] 25.4% and -4.1% | [6] 4.15% and -0.65%

CC(=O)OC1CC2CCC1(C)C2(C)C (stereo not drawn)
inactive: [1] 34.9% and 30.8% and -12.2% | [2] 26.9% and 26.1% and -20.2% | [3] 25.8% and -34.8% and -3.7% | [4] 19.9% and 18.3% and 5.2% | [5] 29.5% and -30.4% and 3.55% | [6] 4.85% and -78.1% and -14.2%

CCCCc1ccc(OC2OC(COC(C)=O)C(OC(C)=O)C(OC(C)=O)C2OC(C)=O)cc1 (stereo not drawn)
inactive: [1] -29.1% and -28.1% | [2] -14.3% and 6.7% | [3] -42.8% and -12.9% | [4] -4.35% and 17.6% | [5] -32.5% and -4.9% | [6] -35.5% and -0.5%

CCOC(=O)C1=C(C)NC(=O)NC1c1ccccc1 (stereo not drawn)
inactive: [1] 9.5% and -7% | [2] 15.1% and -20.2% | [3] -0.15% and 4.45% | [4] -19.1% and 6.95% | [5] -0.9% and 15.2% | [6] 35.9% and -8.4%

CC(N)(CCO)C(=O)O (stereo not drawn)
inactive: [1] 1.25% and -1.8% | [2] 11.9% and -3% | [3] -5.95% and -19.4% | [4] 1.4% and -18% | [5] -5.5% and 8.75% | [6] 3.95% and 7.2%

CCOC(=O)C1CN(C)CC(c2ccccc2)C1=O (stereo not drawn)
inactive: [1] 12.3% and -8.7% | [2] 14.9% and 1% | [3] 16.1% and -3.5% | [4] -10.4% and -25.1% | [5] 9.25% and -4.45% | [6] 11.1% and 5.6%

CCCCCCCCCCCCc1ccccc1
inactive: [1] 2.15% and 17.9% | [2] 4.1% and 11.4% | [3] -4.15% and 2.6% | [4] 5.25% and -55.8% | [5] 18.2% and -19.8% | [6] 16.1% and -0.6%

NNC(=O)NC(N)=O
inactive: [1] -48.6% and -20.2% | [2] -26.1% and -25.7% | [3] -27.2% and -9.95% | [4] -20.4% and -17.9% | [5] 1.2% and -27.1% | [6] -4.3% and -22.3%

CC(Br)C(=O)NC(Cc1ccccc1)C(=O)O (stereo not drawn)
inactive: [1] 2.65% and -4.15% and -18.5% | [2] -18.9% and 0.65% and -20.2% | [3] -11.8% and 3% | [4] 16.8% and -25.6% | [5] -17.5% and 8.15% | [6] 25.4% and 5.95% and -9.85%

NCC1CCC(CN)CC1 (stereo not drawn)
inactive: [1] -23.9% and -37.9% | [2] -40.7% and -33.4% | [3] -17.6% and -24.7% | [4] -5.15% and 12.1% | [5] -28.9% and -25.8% | [6] -19.9% and -7.3%

O=C1CCSSCCC(=O)NCCN1
inactive: [1] 7.95% and -6.4% | [2] 8.6% and -3.25% | [3] -5.75% and 5.55% | [4] -2.5% and 14.3% | [5] 6.65% and 29% | [6] 16.2% and 0.4%
